Experimental data: PubChem BioAssay (EPA / NIEHS)
Calls of active or inactive are those of the source. Rule for the calls: active = hit-call score of the fitted dose curve at least 0.9, where 1 is the maximum; inactive = score below 0.9.

How the values were obtained:
Conditions in all cases: mRNA level, 48 h; actives raise or lower the signal
[1] = read-out: Ezrin (EZR), EZR (gene 7430); experiment: LTEA_HepaRG_EZR: Life Technologies and Expression Analysis (LTEA) Assay for Ezrin (EZR) using HepaRG (AID 2283491)
Method in brief: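 Differentiated human HepaRG cells, 48 h after plating, were exposed in serum-free induction medium for 48 hours to eight half-log concentrations up to 100 uM in 0.5% DMSO. EZR mRNA was measured by TaqMan qRT-PCR, normalized to ACTB, GAPDH and POLR2A, and fitted bidirectionally against DMSO.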

[2] = read-out: Cytochrome P450 3A7 (Homo sapiens) (UniProt P24462); experiment: LTEA_HepaRG_CYP3A7: Life Technologies and Expression Analysis (LTEA) Assay for CYP3A7 using HepaRG (AID 2283492)
Method in brief: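 CYP3A7 transcript levels were read by TaqMan qRT-PCR on Fluidigm arrays after 48 h chemical exposure of human HepaRG cells, with housekeeping-gene normalisation. Eight half-log concentrations up to 100 uM in 0.5% DMSO were tested in duplicate.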

CYP3A5 (gene 1577) = experiment: LTEA_HepaRG_CYP3A5: Life Technologies and Expression Analysis (LTEA) Assay for CYP3A5 using HepaRG (AID 2283493)
Method in brief: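 HepaRG cells, plated 48 h then in serum-free induction medium, dosed in duplicate for 48 h with eight half-log concentrations up to 100 uM in 0.5% DMSO. Gene mRNA by Fluidigm TaqMan qRT-PCR, normalized to ACTB, GAPDH, POLR2A.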

[3] = read-out: Fatty Acid-Binding Protein 1 (FABP1), FABP1 (gene 2168); experiment: LTEA_HepaRG_FABP1: Life Technologies and Expression Analysis (LTEA) Assay for Fatty Acid-Binding Protein 1 (FABP1) using HepaRG (AID 2283494)
Method in brief: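 Differentiated human HepaRG cells were exposed in duplicate for 48 h in serum-free induction medium to 8-point half-log concentration series topping at 100 uM in 0.5% DMSO. FABP1 mRNA measured by TaqMan qRT-PCR, normalized to ACTB/GAPDH/POLR2A; bidirectional fit versus DMSO.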

[4] = read-out: Cytochrome P450 4A22 (Homo sapiens) (UniProt Q5TCH4); experiment: LTEA_HepaRG_CYP4A22: Life Technologies and Expression Analysis (LTEA) Assay for Cytochrome P450 4A22 (CYP4A22) using HepaRG (AID 2283495)
Method in brief: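 HepaRG, 48 h post-plating -> serum-free induction medium; dosed 48 h, duplicate, 8 conc. (100 uM top, half-log), 0.5% DMSO. Readout: CYP4A22 mRNA by qRT-PCR, ACTB/GAPDH/POLR2A normalization; gain/loss fit relative to DMSO.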

[5] = read-out: Cytochrome P450 7A1 (Homo sapiens) (UniProt P22680); experiment: LTEA_HepaRG_CYP7A1: Life Technologies and Expression Analysis (LTEA) Assay for Cytochrome P450 7A1 (CYP7A1) using HepaRG (AID 2283496)
Method in brief: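 HepaRG cells plated 48 h, then switched to serum-free induction medium and exposed in duplicate for 48 h to 8-point half-log series from 100 uM in 0.5% DMSO. CYP7A1 mRNA by qRT-PCR (TaqMan), normalized to ACTB/GAPDH/POLR2A; bidirectional fit versus DMSO.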

[6] = read-out: Glutathione S-Transferase (GSTA2), GSTA2 (gene 2939); experiment: LTEA_HepaRG_GSTA2: Life Technologies and Expression Analysis (LTEA) Assay for Glutathione S-Transferase (GSTA2) using HepaRG (AID 2283497)
Method in brief: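 Human HepaRG cells, plated 48 h, then exposed in serum-free induction medium for 48 h to eight half-log concentrations up to 100 uM in 0.5% DMSO, duplicate. GSTA2 mRNA by qRT-PCR, normalized to ACTB/GAPDH/POLR2A; bidirectional fit versus DMSO.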

[7] = read-out: Glutamate-cysteine ligase catalytic (GCLC), GCLC (gene 2729); experiment: LTEA_HepaRG_GCLC: Life Technologies and Expression Analysis (LTEA) Assay for Glutamate-cysteine ligase catalytic (GCLC) using HepaRG (AID 2283498)
Method in brief: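 Differentiated human HepaRG cells, plated 48 h then switched to serum-free induction medium, were exposed in duplicate for 48 h to 8 half-log concentrations topping at 100 uM in 0.5% DMSO. GCLC mRNA was quantified by qRT-PCR against ACTB, GAPDH and POLR2A.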

[8] = read-out: growth arrest and DNA damage 45 (GADD45G), GADD45G (gene 10912); experiment: LTEA_HepaRG_GADD45G: Life Technologies and Expression Analysis (LTEA) Assay for growth arrest and DNA damage 45 (GADD45G) using HepaRG (AID 2283499)
Method in brief: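 HepaRG, 48 h exposure, top 100 uM, half-log 8-point series, 0.5% DMSO vehicle, duplicates. Readout: GADD45G transcript by qRT-PCR (Fluidigm array), housekeeping-normalised (ACTB/GAPDH/POLR2A). Bidirectional curve fit vs DMSO baseline.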

[9] = read-out: Glutamate-cysteine ligase regulatory (GCLM), GCLM (gene 2730); experiment: LTEA_HepaRG_GCLM: Life Technologies and Expression Analysis (LTEA) Assay for Glutamate-cysteine ligase regulatory (GCLM) using HepaRG (AID 2283500)
Method in brief: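 Differentiated HepaRG cells exposed 48 h in serum-free induction medium to eight half-log concentrations up to 100 uM (0.5% DMSO). GCLM mRNA by TaqMan qRT-PCR, normalized to ACTB, GAPDH and POLR2A; bidirectional fit versus DMSO.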

[10] = read-out: Glutathione S-transferase M3 (GSTM3), GSTM3 (gene 2947); experiment: LTEA_HepaRG_GSTM3: Life Technologies and Expression Analysis (LTEA) Assay for Glutathione S-transferase M3 (GSTM3) using HepaRG (AID 2283501)
Method in brief: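 qRT-PCR read-out of GSTM3 transcript, normalized to three housekeeping genes, from human HepaRG cells after 48 h chemical exposure. Eight-point half-log series, top 100 uM, 0.5% DMSO vehicle; gain or loss fitted relative to DMSO baseline.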

[11] = read-out: Heat shock 70 kDa protein 1 (HSPA1A), gene 3303; experiment: LTEA_HepaRG_HSPA1A: Life Technologies and Expression Analysis (LTEA) Assay for Heat shock 70 kDa protein 1 (HSPA1A) using HepaRG (AID 2283502)
Method in brief: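 Human HepaRG cells in serum-free induction medium were exposed in duplicate for 48 h to 8 half-log concentrations, highest 100 uM, in 0.5% DMSO. HSPA1A mRNA read by TaqMan qRT-PCR, normalized to ACTB, GAPDH, POLR2A, fitted bidirectionally against DMSO.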

[12] = read-out: Hypoxia-inducible factor 1-alpha (Homo sapiens) (UniProt Q16665); experiment: LTEA_HepaRG_HIF1A: Life Technologies and Expression Analysis (LTEA) Assay for Hypoxia-inducible factor 1 (HIF1A) Trancription factor using HepaRG (AID 2283503)
Method in brief: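 Differentiated HepaRG cells in serum-free induction medium exposed 48 h, in duplicate, to 8-point half-log series from 100 uM in 0.5% DMSO. HIF1A mRNA measured by TaqMan qRT-PCR, normalized to ACTB/GAPDH/POLR2A, fitted bidirectionally versus DMSO.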

[13] = read-out: 3-Hydroxy-3-Methylglutaryl-CoA Synthase 2 (HMGCS2), HMGCS2 (gene 3158); experiment: LTEA_HepaRG_HMGCS2: Life Technologies and Expression Analysis (LTEA) Assay for 3-Hydroxy-3-Methylglutaryl-CoA Synthase 2 (HMGCS2) using HepaRG (AID 2283504)
Method in brief: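 qRT-PCR read-out of HMGCS2 transcript, normalised to three housekeeping genes, in HepaRG cells after 48 h chemical exposure. Eight-point curves from 100 uM, half-log dilutions, 0.5% DMSO vehicle; gain or loss fitted relative to DMSO baseline.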

HGF (gene 3082) = experiment: LTEA_HepaRG_HGF: Life Technologies and Expression Analysis (LTEA) Assay for Hepatocyte Growth Facto (HGF) using HepaRG (AID 2283505)
Method in brief: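 HepaRG, 48 h dosing, 8-pt half-log series from 100 uM in 0.5% DMSO, duplicates. Readout: TaqMan qRT-PCR of HGF mRNA, housekeeping-normalized; bidirectional curve fit vs DMSO baseline.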

[14] = read-out: Insulin Like Growth Factor 1 (IGF1), IGF1 (gene 3479); experiment: LTEA_HepaRG_IGF1: Life Technologies and Expression Analysis (LTEA) Assay for Insulin Like Growth Factor 1 (IGF1) using HepaRG (AID 2283506)
Method in brief: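 Differentiated HepaRG cells in serum-free induction medium, exposed 48 h in duplicate to 8 half-log concentrations up to 100 uM in 0.5% DMSO. IGF1 mRNA by Fluidigm qRT-PCR, normalised to ACTB, GAPDH and POLR2A.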

[15] = read-out: Intercellular Adhesion Molecule 1 (ICAM1), ICAM1 (gene 3383); experiment: LTEA_HepaRG_ICAM1: Life Technologies and Expression Analysis (LTEA) Assay for Intercellular Adhesion Molecule 1 (ICAM1) using HepaRG (AID 2283507)
Method in brief: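 HepaRG, 48 h exposure, 8-pt half-log series from 100 uM, 0.5% DMSO vehicle, duplicates. Readout: TaqMan qRT-PCR mRNA, housekeeping-normalized (ACTB/GAPDH/POLR2A). Bidirectional curve fit vs DMSO baseline.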

[16] = read-out: Insulin-like growth factor-binding protein 1 (IGFBP1), IGFBP1 (gene 3484); experiment: LTEA_HepaRG_IGFBP1: Life Technologies and Expression Analysis (LTEA) Assay for Insulin-like growth factor-binding protein 1 (IGFBP1) using HepaRG (AID 2283508)
Method in brief: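 qRT-PCR mRNA read-out (TaqMan, Fluidigm array), normalised to three housekeeping genes; HepaRG cells, 48 h exposure, 8-pt half-log series from 100 uM, 0.5% DMSO vehicle; bidirectional curve fit vs DMSO baseline.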

[17] = read-out: Interleukin 6 (IL6), IL6 (gene 3569); experiment: LTEA_HepaRG_IL6: Life Technologies and Expression Analysis (LTEA) Assay for Interleukin 6 (IL6) using HepaRG (AID 2283509)
Method in brief: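 Differentiated human HepaRG cells, plated 48 h then switched to serum-free induction medium, were exposed in duplicate for 48 h to eight half-log concentrations up to 100 uM in 0.5% DMSO. IL6 mRNA measured by qRT-PCR, normalized to ACTB/GAPDH/POLR2A.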

[18] = read-out: Interleukin 6 Receptor (IL6R), IL6R (gene 3570); experiment: LTEA_HepaRG_IL6R: Life Technologies and Expression Analysis (LTEA) Assay for Interleukin 6 Receptor (IL6R) using HepaRG (AID 2283510)
Method in brief: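 Differentiated HepaRG cells, plated 48 h, then exposed in duplicate for 48 h in serum-free induction medium to 8 half-log concentrations (top 100 uM, 0.5% DMSO). IL6R mRNA measured by TaqMan qRT-PCR, normalized to ACTB/GAPDH/POLR2A; bidirectional fit vs DMSO.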

Measured: outcome

Sequence of Hypoxia-inducible factor 1-alpha (Homo sapiens) (Q16665 whole entry, looked up): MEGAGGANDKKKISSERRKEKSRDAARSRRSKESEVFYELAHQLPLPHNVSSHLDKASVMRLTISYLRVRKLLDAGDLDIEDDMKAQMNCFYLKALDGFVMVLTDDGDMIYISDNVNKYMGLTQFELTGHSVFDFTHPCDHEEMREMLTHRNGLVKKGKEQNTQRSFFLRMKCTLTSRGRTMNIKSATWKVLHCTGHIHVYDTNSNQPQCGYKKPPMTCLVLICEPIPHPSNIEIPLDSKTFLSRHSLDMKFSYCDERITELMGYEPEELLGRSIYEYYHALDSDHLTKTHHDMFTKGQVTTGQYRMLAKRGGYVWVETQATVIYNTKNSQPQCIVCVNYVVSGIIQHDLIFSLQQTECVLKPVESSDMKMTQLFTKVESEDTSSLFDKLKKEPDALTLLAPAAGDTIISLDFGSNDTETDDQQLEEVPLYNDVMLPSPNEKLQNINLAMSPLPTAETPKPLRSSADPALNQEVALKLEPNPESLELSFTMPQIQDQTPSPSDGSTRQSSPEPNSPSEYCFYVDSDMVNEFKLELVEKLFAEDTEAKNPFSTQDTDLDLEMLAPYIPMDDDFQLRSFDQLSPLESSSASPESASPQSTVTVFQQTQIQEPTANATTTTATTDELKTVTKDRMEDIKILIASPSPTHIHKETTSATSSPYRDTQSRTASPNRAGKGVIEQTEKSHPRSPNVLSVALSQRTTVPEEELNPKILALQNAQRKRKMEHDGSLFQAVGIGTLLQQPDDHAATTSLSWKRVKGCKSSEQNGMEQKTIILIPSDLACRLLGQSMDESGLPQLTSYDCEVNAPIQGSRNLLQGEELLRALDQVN
Sequence of Cytochrome P450 3A7 (Homo sapiens) (P24462 whole entry, looked up): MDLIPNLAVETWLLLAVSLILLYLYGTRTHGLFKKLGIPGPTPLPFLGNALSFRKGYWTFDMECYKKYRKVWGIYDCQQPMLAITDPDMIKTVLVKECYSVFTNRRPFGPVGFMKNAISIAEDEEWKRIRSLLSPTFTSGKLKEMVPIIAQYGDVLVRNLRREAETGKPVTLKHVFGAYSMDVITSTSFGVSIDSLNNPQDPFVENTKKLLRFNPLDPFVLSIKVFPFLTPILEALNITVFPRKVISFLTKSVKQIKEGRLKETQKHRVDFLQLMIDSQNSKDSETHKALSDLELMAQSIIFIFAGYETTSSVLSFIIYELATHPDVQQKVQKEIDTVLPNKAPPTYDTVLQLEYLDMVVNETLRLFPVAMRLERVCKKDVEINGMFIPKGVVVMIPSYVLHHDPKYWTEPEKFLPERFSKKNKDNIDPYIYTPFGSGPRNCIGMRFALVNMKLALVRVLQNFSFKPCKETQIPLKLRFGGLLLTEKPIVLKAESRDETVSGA

O=C(O)c1ccc([N+](=O)[O-])cc1
inactive: [1] | [2] | CYP3A5 (gene 1577) | [3] | [4] | [5] | [6] | [7] | [8] | [9] | [10] | [11] | [12] | [13] | HGF (gene 3082) | [14] | [15] | [16] | [17] | [18]
